SMILES strings stand for the structures. Where “and” joins values, the source holds several entries; their conditions need not be identical. Equal values may be shown once.

The test system of the first assay is Sam68 (KHDRBS1). The assay can be described thus: compounds binding KHDRBS1 protein – biochemical, small-molecule microarray, 635 nm fluorescence, primary screen (AID 1125).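 Note: score merges 667 nm channel intensity with signal to noise over triplicate slides.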 The conditions noted are these: higher = more signal.
The compound `CCOC(=O)NN=C1C[C@@H](O)[C@@H](O)[C@@H]2[C@@H]3C(=O)N(Cc4ccc5c(c4)OCO5)C(=O)[C@@H]3CC[C@@H]12` showed a composite z-score of 0.789.
As for `CCCCCN1CC=CC23O[C@@H]4C=CCCOC(=O)C4[C@H]2C(=O)N(C(C)CO)[C@@H]3C1=O` (stereo not given in full), the composite z-score was 0.656 and 0.708.
For `C=C[C@H](OC)[C@@H](O)c1ccc(OCCO)cc1`, the composite z-score is -0.924 and -0.595.
Regarding `CCCCN1CC=CC23O[C@@H]4C=CCCOC(=O)C4[C@H]2C(=O)N(C(C)CO)[C@@H]3C1=O` (stereo not given in full), the composite z-score was 0.206 and -0.0241.
As for `C=CCN(CCCCC)C(=O)C1N(CCOCCO)C(=O)C2C(C(=O)O)C3C=CC21O3` (stereo not given), the composite z-score is -3.26 and -1.
In the case of `C=CCN(CCCCC)C(=O)C(c1cccs1)N(C(=O)/C=C\C(=O)O)c1ccc(CCO)cc1` (stereo not given), the composite z-score was -0.815 and -0.524.
As for `O=C1NC(=O)C2C1C=CC(C(O)c1ccc([N+](=O)[O-])cc1)N2Nc1ccc(Cl)cc1Cl` (stereo not given), the composite z-score was 0.415 and 0.584.
With `COC(=O)[C@@]1(Cc2ccccc2)[C@H]2c3cc(C(=O)N(C)C)n(C[C@H](O)CO)c3C[C@H]2CN1C(=O)c1ccccc1`, the composite z-score was -0.278 and -0.421.
`CO[C@H]1COC(=O)CC=C[C@@H](C)COC(=O)[C@H](CCSC)NC(=O)CC=C[C@@H]1C`: the composite z-score was 0.982 and 1.31.
With `C=CC[C@@H](O)c1ccc(O)c2ccccc12`, the composite z-score is 1.04 and 1.08.
As for `CCOC(=O)C[C@H]1[C@H](OC(=O)c2ccccc2-c2ccccc2)[C@@H](NC(=O)Cc2ccc(OC)cc2)c2cc(OCCCO)ccc2N1C(=O)c1ccc2ccccc2n1`, the composite z-score is -0.636 and 0.641.
For `CN1C(=O)C2CC=C([C@H]3Oc4ccccc4S(=O)(=O)N4CCC[C@@H]34)CC2C1=O` (stereo not given in full), the composite z-score is -1.08 and -1.56.
In the case of `C[N+](C)(C)CCCCNC(=O)[C@H]1C[C@H]2C(=O)N[C@@H](CCCC[N+](C)(C)C)C(=O)N2[C@H]1c1ccc(O)cc1`, the composite z-score was 1.32 and 0.681.
Same read-out and setting: as for `C=CCN(Cc1ccccc1)C(=O)C1N(c2c(Cl)cccc2CO)C(=O)C2C(C(=O)O)C3C=CC21O3` (stereo not given), the figure is -1.89 and -1.02; as for `O=C1[C@H]2[C@H]3[C@H](O)[C@H](O)CC(=NOCc4ccccc4)[C@H]3CC[C@H]2C(=O)N1Cc1ccccc1`, -0.873.
On to `COC(=O)[C@@]1(Cc2ccc(F)cc2)[C@H]2c3cc(C(=O)N4CCCC4)n(Cc4c(CO)[nH]cc(C)c4=O)c3C[C@H]2CN1C(=O)c1ccccc1`, for which the composite z-score was -0.201 and 0.623.

The next assay has as its system Chordin-like protein 2 (CHRDL2). The assay can be described thus: compounds binding chordin-like 2 – biochemical, small-molecule microarray, 635 nm fluorescence, primary screen (AID 1126).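 Note: printed compound slides probed with Chrdl2 protein at 4 µg/mL for 1 h at 4 C; score merges 667 nm emission intensity with signal to noise over three replicate slides.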 Particulars: fluorescence 635 nm, higher = more signal.
Turning to `C=CCN(C(=O)C(c1cccs1)N(C(=O)/C=C\C(=O)O)c1ccc(CCO)cc1)c1ccc(OC)cc1` (stereo not given), the composite z-score was -1.65 and -3.12.
In turn, `CO[C@@H]1COC(=O)CC=C[C@H](C)COC(=O)[C@H](C)NC(=O)CC=C[C@H]1C` came in with a composite z-score of 1.06.
Consider `CCOC(=O)c1ccc(NC(=O)O[C@H]2[C@H](OC(=O)Nc3ccccc3)[C@@H](OC(=O)Nc3ccccc3)[C@@H](OC)O[C@@H]2CO)cc1`, for which the composite z-score is -0.193 and -0.279.
For `COC(=O)C1=C(C)N(Cc2ccccc2)C2=C(C(=O)c3ccccc3)[C@H](c3ccccc3)[C@@](O)(C(=O)OC)C(=O)N2[C@@H]1c1ccccc1`, the composite z-score was 0.275 and 0.455.
As to `C[C@@]1([C@@H](NC(=O)Cc2ccccc2)c2ccc(-c3ccccc3)cc2)C[C@H]1C1CCCCC1`, the composite z-score is 0.261 and -0.0345 and -0.954.
For `CC(CO)N1C(=O)[C@@H]2C3C(=O)OCCC=C[C@H]3OC23C=CCN(CCN2CCOCC2)C(=O)[C@@H]13` (stereo not given in full), the composite z-score was -0.184 and -0.565.
For `C=C[C@H](C)[C@H](O)c1ccc(O)c2ccccc12`, the composite z-score is -0.14 and -0.152.
As for `C=CCN(CCCC)C(=O)C(c1cccs1)N(C(=O)/C=C\C(=O)O)c1c(Cl)cccc1CO` (stereo not given), the composite z-score is -4.02 and -2.94.
Turning to `C#CCCCON=C1C[C@@H](O)[C@@H](O)[C@@H]2[C@@H]3C(=O)N(C4CCCCC4)C(=O)[C@@H]3CC[C@H]12`, the composite z-score is -0.133.
`Cc1ccc(S(=O)(=O)N[C@H]2COC(=O)[C@@H](C)COC(=O)[C@H](C)NC(=O)CC=C[C@H]2C)cc1`: the composite z-score stood at 0.954.
On to `C=CCN(C(=O)C1N(CCOCCO)C(=O)C2C(C(=O)O)C3C=CC21O3)C(C)(C)C` (stereo not given), for which the composite z-score was -3.33 and -1.51.
Same read-out and setting: as for `C=CCN(CCCC)C(=O)C1N(CCOCCO)C(=O)C2C(C(=O)O)C3C=CC21O3` (stereo not given), the figure is -1.67 and -1.1.
In turn, `COc1ccc(COC(=O)NN=C2C[C@@H](O)[C@@H](O)[C@@H]3[C@@H]4C(=O)N(C(C)(C)C)C(=O)[C@@H]4CC[C@H]23)cc1` showed a composite z-score of 0.0955.
On the same count and under the same terms, with `COC(=O)C1=C2N(Cc3ccccc3)C(C)=C(C(=O)OC)[C@@H](c3ccccc3)N2C(=O)[C@](O)(C(=O)OC)C1` the figure was 0.392 and 0.77; with `C[N+](C)(C)CCCCNC(=O)[C@@H]1C[C@@H]2C(=O)N[C@@H](CCCC[N+](C)(C)C)C(=O)N2[C@@H]1c1cccc(OCCO)c1`, 1.56 and 1.47; with `C[C@@H]1CC[C@H]2C(=O)N3[C@@H](CC[C@@H](C)[C@@H]3c3ccc(-c4ccco4)cc3)C(=O)N2[C@H]1c1ccc(-c2ccco2)cc1`, 1.05 and 1.57.
Consider `C=CCN(Cc1ccccc1)C(=O)C1N(c2ccc(CCO)cc2)C(=O)C2C(C(=O)O)C3C=CC21O3` (stereo not given), for which the composite z-score was -1.61 and -3.84.
Consider `CC(C)N1CC=CC23O[C@@H]4C=CCCOC(=O)C4[C@H]2C(=O)N(C(C)CO)[C@@H]3C1=O` (stereo not given in full), for which the composite z-score is -2.61 and -1.23.
`CC(C)C(=O)N[C@@H]1CCCN1C(=O)C=Cc1ccccc1`: the composite z-score was 0.933.
Still for that read-out and setting: as for `CO[C@@H]1COC(=O)[C@H](Cc2ccccc2)NC(=O)CC=C[C@@H](C)[C@H](OC)COC(=O)[C@@H](C)NC(=O)CC=C[C@H]1C`, the figure is 1.03 and 1.43.
As for `COC(=O)[C@@]1(Cc2ccc(OC)cc2)[C@H]2c3cc(C(=O)N(C)C)n(Cc4ccc(O)c(OC)c4)c3C[C@H]2CN1C(=O)c1ccccc1`, the composite z-score was -1.12 and -0.44.
Turning to `C=CCN(CCCCC)C(=O)C1N(CCCCCCO)C(=O)C2C(C(=O)O)C3C=CC21O3` (stereo not given), the composite z-score is -3.13 and -1.54.
For `O=c1n(-c2ccccc2)c(=O)n2n1CC[C@@H]1C(=NOC[C@@H](O)COCc3ccco3)[C@H]3O[C@H]3[C@@H](O)[C@@H]12`, the composite z-score is 1.31 and 0.628.
In turn, `CCOC(=O)NN=C1C[C@@H](O)[C@@H](O)[C@@H]2[C@@H]3C(=O)N(Cc4ccc5c(c4)OCO5)C(=O)[C@@H]3CC[C@@H]12` displayed a composite z-score of 0.171.
On to `CCCCCN1CC=CC23O[C@@H]4C=CCCOC(=O)C4[C@H]2C(=O)N(C(C)CO)[C@@H]3C1=O` (stereo not given in full), for which the composite z-score was -0.397 and -0.845.
With `C=C[C@H](OC)[C@@H](O)c1ccc(OCCO)cc1`, the composite z-score is -2.3 and -0.674.
Take `CCCCN1CC=CC23O[C@@H]4C=CCCOC(=O)C4[C@H]2C(=O)N(C(C)CO)[C@@H]3C1=O` (stereo not given in full): the composite z-score is 0.375 and -0.0584.
As for `C=CCN(CCCCC)C(=O)C1N(CCOCCO)C(=O)C2C(C(=O)O)C3C=CC21O3` (stereo not given), the composite z-score was -2.12 and -3.36.
On the same count and under the same terms, with `C=CCN(CCCCC)C(=O)C(c1cccs1)N(C(=O)/C=C\C(=O)O)c1ccc(CCO)cc1` (stereo not given) the figure was -0.96 and -1.97; with `O=C1NC(=O)C2C1C=CC(C(O)c1ccc([N+](=O)[O-])cc1)N2Nc1ccc(Cl)cc1Cl` (stereo not given), -0.532 and -0.0926; with `COC(=O)[C@@]1(Cc2ccccc2)[C@H]2c3cc(C(=O)N(C)C)n(C[C@H](O)CO)c3C[C@H]2CN1C(=O)c1ccccc1`, -0.138 and -0.519.
As for `CO[C@H]1COC(=O)CC=C[C@@H](C)COC(=O)[C@H](CCSC)NC(=O)CC=C[C@@H]1C`, the composite z-score is 1.54 and 1.65.
Take `C=CC[C@@H](O)c1ccc(O)c2ccccc12`: the composite z-score is 1.38 and 1.23.
As to `CCOC(=O)C[C@H]1[C@H](OC(=O)c2ccccc2-c2ccccc2)[C@@H](NC(=O)Cc2ccc(OC)cc2)c2cc(OCCCO)ccc2N1C(=O)c1ccc2ccccc2n1`, the composite z-score is -0.0194 and -0.181.
On to `CN1C(=O)C2CC=C([C@H]3Oc4ccccc4S(=O)(=O)N4CCC[C@@H]34)CC2C1=O` (stereo not given in full), for which the composite z-score is -0.144 and 0.153.
Regarding `C[N+](C)(C)CCCCNC(=O)[C@H]1C[C@H]2C(=O)N[C@@H](CCCC[N+](C)(C)C)C(=O)N2[C@H]1c1ccc(O)cc1`, the composite z-score was 1.5 and 1.48.
Take `C=CCN(Cc1ccccc1)C(=O)C1N(c2c(Cl)cccc2CO)C(=O)C2C(C(=O)O)C3C=CC21O3` (stereo not given): the composite z-score is -3.43 and -1.44.
Compound `O=C1[C@H]2[C@H]3[C@H](O)[C@H](O)CC(=NOCc4ccccc4)[C@H]3CC[C@H]2C(=O)N1Cc1ccccc1` showed a composite z-score of 0.374.
As to `COC(=O)[C@@]1(Cc2ccc(F)cc2)[C@H]2c3cc(C(=O)N4CCCC4)n(Cc4c(CO)[nH]cc(C)c4=O)c3C[C@H]2CN1C(=O)c1ccccc1`, the composite z-score was -0.114 and -0.367.

For the origin of these results see PubChem BioAssay.
